Assay [1] can be described thus: qHTS Assay for Identifying Gametocytocidal Compounds (AID 743244).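 Further: on the % scale 0 is the no-effect control and ±100 the full control effect; actives lower the fluorescent signal which means gametocytes are killed.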 Conditions: P. falciparum 3D7 stage III-V gametocytes, alamarBlue, 72 h; max response: stronger effect = lower value. Summed up: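 A resazurin-based viability read-out was applied to mature P. falciparum gametocytes: 72 h compound treatment, then 24 h dye incubation, with falling fluorescence signalling gametocytocidal effect.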

A short description of assay [2]: qHTS profiling of the MIPE4 collection as inhibitors of Plasmodium falciparum (3D7) proliferation (AID 743344; call rule not given here;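 further: scaled between DMSO vehicle wells and 0.29 µM artemisinin as full inhibition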). Conditions: P. falciparum 3D7 in erythrocytes, SYBR Green DNA fluorescence, 72 h; at 28.5 µM (top of the series) unless noted. Summed up: (§1)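 Erythrocytes infected with P. falciparum (0.3% parasitemia, 2.5% hematocrit) incubated with compounds 72 h at 37 C, 5% CO2. Lysis with saponin/Triton buffer containing SYBR Green I, overnight at room temperature in the dark; DNA fluorescence (485/535 nm) normalised to 0.29 uM artemisinin and DMSO.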
In general terms: In qHTS, concentration-response curves come from the screen itself.

A short description of assay [3]: qHTS profiling of the MIPE4 collection as inhibitors of Plasmodium falciparum (DD2) proliferation (AID 743345; call rule not given here). Conditions: P. falciparum Dd2 in erythrocytes, SYBR Green DNA, 72 h; at 28.5 µM (top of the series) unless noted. Summed up: as §1
The nature of assay [4]: qHTS profiling of the MIPE4 collection as inhibitors of Plasmodium falciparum (DD2) proliferation (Rep 2) (AID 743346; call rule not given here). Conditions: P. falciparum Dd2 in erythrocytes, SYBR Green DNA, 72 h; at 28.5 µM (top of the series) unless noted. Summed up:
as §1

Assay [5] in a line: qHTS profiling of the MIPE4 collection as inhibitors of Plasmodium falciparum (HB3) proliferation (AID 743347; call rule not given here;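 further: plate controls were DMSO vehicle wells for no effect and artemisinin wells for full effect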). The following applies: P. falciparum HB3 in erythrocytes, SYBR Green DNA, 72 h; at 28.5 µM (top of the series) unless noted. Summed up:
as §1

A short description of assay [6]: High-throughput drug toxicity screening in the BPDCN cell line Gen2.2 (AID 1224824; call rule not given here;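 further: cells exposed to compounds for 48 h before reading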). Conditions: Gen2.2 BPDCN cells; at 45.8 µM (top of the series) unless noted. Summed up:
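Gen2.2 cells (500/well) in phenol red-free RPMI with 10% FBS were exposed to compounds for 48 h at 37 °C, 5% CO2. Viability was read by CellTiter-Glo luminescence and normalized to DMSO (100%) and 9.2 uM bortezomib (0%).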

Assay [7] is described as follows: High-throughput drug toxicity screening in the BPDCN cell line Cal-1 (AID 1224825; call rule not given here). Conditions: Cal-1 BPDCN cell viability, qHTS; at 45.8 µM (top of the series) unless noted. The gist of the method:
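500 Cal-1 cells/well, RPMI + glutamine + 10% FBS (phenol red-free); cpd added by pin tool; 48 h, 37C, 5% CO2; CTG 15 min RT, lumi read. Normalised: DMSO 100%, bortezomib 9.2 uM 0%.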

Assay [8] is described as follows: qHTS assay for measurement of the activity of small molecule inhibitors on Zika virus induced Caspase-3 activity in human iPSC derived neural progenitor cells (hNPCs) (AID 1224857). Further: % of control where 0% means no effect; nearly all actives have a fitted effect of over 65% in size. The gist of the method:
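Quantitative HTS format: human iPSC neural progenitors, 1 h compound pretreatment, ZIKV 2 FFU/cell for 6 h at 37 C. Percent inhibition derived from luminescent caspase-3/7 signal between uninfected and infected controls.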

The nature of assay [9]: qHTS assay for measurement of the activity of small molecule inhibitors on Zika virus induced Caspase-3 activity in human astrocytoma cells (AID 1224859).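 Further: plate controls were ZIKV-infected untreated cells for no effect and uninfected cells for full effect.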 Summed up: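 Readout is luminescence from Caspase-Glo 3/7 added after a 6 h ZIKV infection (2 FFU/cell) of compound-pretreated (1 h) SNB-19 cells; data expressed as % inhibition versus uninfected and infected wells.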
A short description of assay [10]: qHTS Screen of the MIPE 4.0 Collection Against Ewings Sarcoma (RDES) (AID 1259252). Further: nearly all actives have a fitted effect of over 35% in size. Further: potency means the concentration at half of the fitted maximal effect. Summed up: (§2)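 CellTiter-Glo luminescence after 48 h compound exposure (titration) gave viability; percent activity used DMSO-treated cells as no inhibition and medium-only wells as full inhibition. Cells grown in RPMI/5% FBS, dosed 4 h post-seeding.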
Assay [11] in a line: qHTS Screen of the MIPE 4.0 Collection Against Ewings Sarcoma (TC71) (AID 1259253). Further: nearly all actives have a fitted effect of over 40% in size. Further: potency means the concentration at half of the fitted maximal effect. The gist of the method: as §2
A short description of assay [12]: qHTS Screen of the MIPE 4.0 Collection Against Ewings Sarcoma (EW8) (AID 1259255).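 Further: 100% = DMSO-treated cells and 0% = medium-only wells without cells; nearly all actives have a fitted effect of over 35% in size.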 The gist of the method:
as §2

The nature of assay [13]: qHTS assay for small molecule agonists of the antioxidant response element (ARE) signaling pathway measured by Nrf2-dependant transcriptional activity - cell viability counter screen (AID 720653; active means well fitted curve in the direction sought with a large enough effect in the repeat runs; an effect the other way counts as inactive or inconclusive; further: on the % scale 0 is the no-effect control and ±100 the full control effect). Conditions: ARE-bla HepG2 viability, CellTiter-Glo ATP luminescence, 16 h; max response: stronger effect = lower value. The gist of the method: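 Cytotoxicity counter screen: intracellular ATP quantified by CellTiter-Glo luminescence in the same ARE-bla HepG2 plates, after 16 h compound exposure and a 2 h beta-lactamase substrate step.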

Assay [14] deals with T1, Hexokinase-4 (Homo sapiens) + Glucokinase regulatory protein (Homo sapiens) (UniProt P35557+Q14397). The experiment in a line: qHTS assay for inhibitors of recombinant human GCK-GKRP interaction: Diaphorase-coupled assay (AID 743205). Summed up:
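GST-GCK (10 nM) with FLAG-GKRP (10 nM), 5 mM glucose and 0.4 mM ATP in pH 7.6 Hepes; compounds preincubated 20 min with substrate. G6PDH/diaphorase coupling converts resazurin to resorufin, read kinetically (ex 525/em 590 nm) for 30 min.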

In assay [15] the target is T1, Hexokinase-4 (Homo sapiens) + Glucokinase regulatory protein (Homo sapiens). The experiment in a line: qHTS assay for inhibitors of recombinant human GCK-GKRP interaction: ADP-Glo assay (AID 743206).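 Further: plate controls were DMSO plus enzyme for no effect and no enzyme for full effect.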 The gist of the method: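 GST-GCK and FLAG-GKRP (15 nM each in the dispensed mix, with 2 uM S6P) react with 0.4 mM ATP and 5 mM glucose (final) in Hepes pH 7.6 for 60 min at room temperature. ADP is measured by ADP-Glo luminescence.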

The target is the same in assay [16]. As to the kind of experiment: qHTS assay for inhibitors of recombinant human GCK-GKRP interaction: HTRF assay (AID 743207).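 Further: 0% = DMSO with GCK present and -100% = DMSO wells lacking GCK.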 The gist of the method:
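GST-GCK and FLAG-GKRP (5 nM each) were combined with 2 uM S6P in pH 7.1 Hepes/MgCl2/KCl/DTT buffer, then compound and anti-FLAG XL665/anti-GST K antibodies were added. After 60 min at room temperature, HTRF 665/615 nm emission was read.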

Assay [17] can be described thus: qHTS assay for cell viability of the p53RE-bla HCT-116 cell line (AID 743292). Further: on the % scale 0 is the no-effect control and ±100 the full control effect; nearly all actives have a fitted effect of over 55% in size. Summed up:
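In this qHTS counter-screen, metabolically competent p53RE-bla HCT-116 cells were counted via their ATP content. Compounds were applied for 16 h at 37 C and luciferase-coupled luminescence was measured.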

A short description of assay [18]: qHTS assay for cell viability of HEK293 cells (AID 743288). Further: on the % scale 0 is the no-effect control and ±100 the full control effect; nearly all actives have a fitted effect of over 50% in size. The following applies: ATP luminescence (CellTiter-Glo), 18 h; max response: stronger effect = lower value. Summed up:
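Parental HEK293 cells were seeded at 2,000 cells/well, rested at least 5 h at 37 C, then exposed to compounds in DMSO for 18 h at 37 C. Viability was read as ATP-dependent luciferase luminescence after 30 min at room temperature.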

Inconclusive results are not listed. Active and inactive are the calls of the source. Unless noted, the call rests on the fitted dose curve; in most records, active means well fitted curve in the direction sought with a large enough effect; inconclusive means small, poorly fitted or top-dose-only effect, or another doubt; inactive means no such curve, though single readings can be large; an effect the other way counts as inactive or inconclusive.

T1 sequence (P35557 whole entry, looked up): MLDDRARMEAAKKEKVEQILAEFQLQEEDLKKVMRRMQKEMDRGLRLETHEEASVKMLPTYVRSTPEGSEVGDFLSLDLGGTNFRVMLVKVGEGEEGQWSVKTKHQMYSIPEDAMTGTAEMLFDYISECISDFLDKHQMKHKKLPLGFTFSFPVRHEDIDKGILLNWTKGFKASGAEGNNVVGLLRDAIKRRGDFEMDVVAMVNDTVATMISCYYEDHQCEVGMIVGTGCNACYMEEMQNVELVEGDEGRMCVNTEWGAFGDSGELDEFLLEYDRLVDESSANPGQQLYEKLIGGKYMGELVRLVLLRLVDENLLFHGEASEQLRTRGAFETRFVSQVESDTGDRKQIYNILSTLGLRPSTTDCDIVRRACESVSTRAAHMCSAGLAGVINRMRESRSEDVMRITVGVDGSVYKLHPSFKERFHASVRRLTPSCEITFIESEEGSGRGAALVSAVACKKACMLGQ
T1 sequence (Q14397 whole entry, looked up): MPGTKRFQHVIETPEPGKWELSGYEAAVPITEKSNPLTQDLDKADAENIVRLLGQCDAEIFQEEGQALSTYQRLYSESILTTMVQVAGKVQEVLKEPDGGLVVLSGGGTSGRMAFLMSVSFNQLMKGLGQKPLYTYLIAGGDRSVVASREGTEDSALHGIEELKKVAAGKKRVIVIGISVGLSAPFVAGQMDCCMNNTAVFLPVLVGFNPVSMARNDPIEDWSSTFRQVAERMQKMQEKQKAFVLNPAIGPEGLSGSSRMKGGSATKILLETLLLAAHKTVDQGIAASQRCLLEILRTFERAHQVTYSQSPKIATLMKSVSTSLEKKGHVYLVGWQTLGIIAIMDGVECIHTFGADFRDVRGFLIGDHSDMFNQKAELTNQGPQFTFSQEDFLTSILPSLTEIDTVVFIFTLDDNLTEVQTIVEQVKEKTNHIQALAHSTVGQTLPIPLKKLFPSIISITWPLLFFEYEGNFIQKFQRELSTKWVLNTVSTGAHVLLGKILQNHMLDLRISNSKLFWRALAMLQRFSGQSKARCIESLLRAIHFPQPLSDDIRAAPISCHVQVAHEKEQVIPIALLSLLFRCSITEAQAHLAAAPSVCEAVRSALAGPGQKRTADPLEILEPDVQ

`CCCCCCCCCCCCCCCCCCCCCCO`: the max response in assay [1] is 23% (inactive). In [2], this compound registered a parasite growth, % of DMSO control of 94.9%. In addition, the parasite growth remaining, % of DMSO control (lower = more inhibition) in [3] turned out to be 124%. In [4], the parasite growth, % of control (lower = inhibition) was found to be 137%. For the same compound, in assay [5], the growth, % of control came to 105%. The cell viability, % of control (lower = more cytotoxic) in [6] was found to be 148%. Further, the viability (% of control) in [7] amounted to 105%. Besides, the Potency entry in [8], in assay [9], in assay [10], in assay [11] and in assay [12] was “inactive” each time.
On to `CNC[C@@H](O)[C@@H](O)[C@H](O)[C@H](O)CO`, for which, in assay [2], the parasite growth, % of DMSO control stood at 65.8%. Further, the parasite growth remaining, % of DMSO control (lower = more inhibition) in [3] is 123%. For the same compound, in assay [4], the parasite growth, % of control (lower = inhibition) was found to be 82.7%. The growth, % of control in [5] was 75.9%. Further, the cell viability, % of control (lower = more cytotoxic) in assay [6] amounted to 216%. Further, the viability (% of control) in assay [7] stood at 115%. Also, the Potency result in [8], in assay [9], in assay [10], in assay [11] and in assay [12] was “inactive” each time.
Take `CC(=O)N1CCN(c2ccc(OC[C@H]3CO[C@](Cn4ccnc4)(c4ccc(Cl)cc4Cl)O3)cc2)CC1`: in assay [13], the max response was -20.7% (inactive). The result in assay [14], in assay [15] and in assay [16] was inactive. Besides, the Potency entry in [17], in assay [8] and in [9] was “inactive” throughout. The parasite growth, % of DMSO control in [2] is 10.3%. Further, the growth, % of control in [5] was 6.71%. Also, the cell viability, % of control (lower = more cytotoxic) in assay [6] worked out at 64.7%. Moreover, the viability (% of control) in [7] worked out at 22.2%. Further, the Potency in [10] is 16.6 µM (active).
`O=P(O)(O)C(O)(Cn1ccnc1)P(=O)(O)O` returned a parasite growth, % of DMSO control in assay [2] of 103% [at 9.64 µM]. In addition, the parasite growth, % of control (lower = inhibition) in [4] turned out to be 94.2% [at 9.64 µM]. In addition, the cell viability, % of control (lower = more cytotoxic) in assay [6] worked out at 109% [at 23.2 µM]. The viability (% of control) in [7] worked out at 108% [at 23.2 µM]. Also, the Potency entry in assay [8], in assay [9], in assay [10], in assay [11] and in assay [12] was “inactive” in each case.
As for `O=c1c(O)c(-c2cc(O)c(O)c(O)c2)oc2cc(O)cc(O)c12`, the result in assay [14], in [15] and in [16] was inactive. This compound also yielded a parasite growth, % of DMSO control in assay [2] of 93.5%. For the same compound, the parasite growth remaining, % of DMSO control (lower = more inhibition) in assay [3] is 85.3%. Also, in [4], the parasite growth, % of control (lower = inhibition) was 111%. This compound also came in with a growth, % of control in assay [5] of 106%. Also, the cell viability, % of control (lower = more cytotoxic) in assay [6] is 54.4%. The viability (% of control) in assay [7] is 111%. Besides, the Potency result in assay [8], in assay [9] and in [11] was “inactive” throughout. Moreover, the Potency in [10] is 16.6 µM (active).
In assay [2], `CCOc1cc(CC(=O)N[C@@H](CC(C)C)c2ccccc2N2CCCCC2)ccc1C(=O)O` yielded a parasite growth, % of DMSO control of 83.8%. For the same compound, in assay [3], the parasite growth remaining, % of DMSO control (lower = more inhibition) turned out to be 123%. Besides, the parasite growth, % of control (lower = inhibition) in [4] came out at 91.4%. Also, in assay [5], the growth, % of control amounted to 75.6%. The cell viability, % of control (lower = more cytotoxic) in [6] was found to be 23.9%. Moreover, the viability (% of control) in assay [7] turned out to be 27.5%. Besides, the Potency result in assay [8], in assay [9], in assay [10], in assay [11] and in assay [12] was “inactive” each time.
For the compound `CNC[C@H](O)c1ccc(O)c(O)c1`, the max response in [13] is 4.44% (inactive); in [18] it was -7.6% (inactive). The outcome in [14], in [15] and in assay [16] was inactive. Further, the Potency result in [17], in assay [8] and in [9] was “inactive” throughout. The compound further displayed a parasite growth, % of DMSO control in [2] of 61.3% [at 57.5 µM]. Also, in assay [3], the parasite growth remaining, % of DMSO control (lower = more inhibition) stood at 70.6% [at 57.5 µM]. The parasite growth, % of control (lower = inhibition) in [4] worked out at 51.2% [at 57.5 µM]. For the same compound, the growth, % of control in assay [5] stood at 78% [at 57.5 µM]. Moreover, the cell viability, % of control (lower = more cytotoxic) in assay [6] amounted to 50.3% [at 92.2 µM]. Moreover, the viability (% of control) in assay [7] turned out to be 79.5% [at 92.2 µM]. Moreover, the Potency in assay [10] was 42.9 µM (active).
`COC(=O)C1=C(C)NC(C)=C(C(=O)OC(C)C)C1c1cccc2nonc12` (stereo not drawn) registered a parasite growth, % of DMSO control in assay [2] of 51.5%. Further, in assay [3], the parasite growth remaining, % of DMSO control (lower = more inhibition) came out at 96.4%. Also, the parasite growth, % of control (lower = inhibition) in [4] came to 120%. The same compound returned a growth, % of control in assay [5] of 99.6%. Moreover, in assay [6], the cell viability, % of control (lower = more cytotoxic) worked out at 131%. In addition, in assay [7], the viability (% of control) was 105%. The Potency entry in [8] and in [9] was “inactive” throughout. For the same compound, the Potency in assay [10] is 23.5 µM (active); in [11] it was 26.4 µM (active).

For the origin of these results see PubChem BioAssay (NCATS).
